According to the supplement of paper PMC8728848:
Shown is part of a subset that was picked to be rich in the strongest signals.

Key:
Test in all cases: glycan array binding signal (z-score within array); higher = stronger binding
Settings in all cases: glycan notation: IUPAC condensed, linker removed
[1] = biological target: Fuc(a1-2)Gal6S(b1-3)GlcNAc
Summary of the method: (§1)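 Columns mapping to the same glycan were averaged after glycan names were converted to IUPAC-condensed notation. The data come from 3228 arrays in the Consortium for Functional Glycomics database, limited to those with an available protein sequence. Binding is reported as a within-array Z-score averaged across arrays of one protein sequence and across linkers.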

[2] = biological target: Fuc(a1-2)[Gal(a1-3)]Gal(b1-3)GlcNAc(b1-2)Man(a1-3)[Fuc(a1-2)[Gal(a1-3)]Gal(b1-3)GlcNAc(b1-2)Man(a1-6)]Man(b1-4)GlcNAc(b1-4)[Fuc(a1-6)]GlcNAc
Summary of the method: as §1

[3] = biological target: Fuc(a1-2)[Gal(a1-3)]Gal(b1-3)GlcNAc(b1-3)GalNAc
Summary of the method: as §1

[4] = biological target: Fuc(a1-2)[Gal(a1-3)]Gal(b1-4)GlcNAc(b1-2)Man(a1-3)[Fuc(a1-2)[Gal(a1-3)]Gal(b1-4)GlcNAc(b1-2)Man(a1-6)]Man(b1-4)GlcNAc(b1-4)GlcNAc
Summary of the method: as §1

[5] = biological target: Fuc(a1-2)[Gal(a1-3)]Gal(b1-4)GlcNAc(b1-2)Man(a1-3)[Fuc(a1-2)[Gal(a1-3)]Gal(b1-4)GlcNAc(b1-2)Man(a1-6)]Man(b1-4)GlcNAc(b1-4)[Fuc(a1-6)]GlcNAc
Summary of the method: as §1

[6] = biological target: Fuc(a1-2)[Gal(a1-3)]Gal(b1-4)[Fuc(a1-3)]GlcNAc(b1-3)GalNAc
Summary of the method: as §1

[7] = biological target: Fuc(a1-2)[GalNAc(a1-3)]Gal(b1-3)GlcNAc(b1-2)Man(a1-3)[Fuc(a1-2)[GalNAc(a1-3)]Gal(b1-3)GlcNAc(b1-2)Man(a1-6)]Man(b1-4)GlcNAc(b1-4)GlcNAc
Summary of the method: as §1

[8] = biological target: Fuc(a1-3)GlcNAc
Summary of the method: as §1

[9] = biological target: Fuc(a1-3)[Gal3S(b1-4)]GlcNAc
Summary of the method: as §1

[10] = biological target: Gal(a1-3)Gal(b1-3)GlcNAc(b1-6)GalNAc
Summary of the method: as §1

[11] = biological target: Gal(a1-4)Gal(b1-4)GlcNAc(b1-2)Man(a1-3)[Gal(a1-4)Gal(b1-4)GlcNAc(b1-2)Man(a1-6)]Man(b1-4)GlcNAc(b1-4)GlcNAc
Summary of the method: as §1

[12] = biological target: Gal(b1-3)GalNAc(b1-3)Gal
Summary of the method: as §1

[13] = biological target: Gal(b1-3)GlcNAc(b1-3)Gal(b1-4)GlcNAc(b1-2)Man(a1-3)[Gal(b1-3)GlcNAc(b1-3)Gal(b1-4)GlcNAc(b1-2)Man(a1-6)]Man(b1-4)GlcNAc(b1-4)GlcNAc
Summary of the method: as §1

[14] = biological target: Gal(b1-4)GlcNAc(a1-6)Gal(b1-4)GlcNAc
Summary of the method: as §1

[15] = biological target: Gal(b1-4)GlcNAc(b1-2)Man(a1-3)[Gal(b1-4)GlcNAc(b1-2)][GlcNAc(b1-4)]Man(b1-4)GlcNAc(b1-4)GlcNAc
Summary of the method: as §1

[16] = biological target: Gal(b1-4)GlcNAc(b1-2)Man(a1-3)[Man(a1-6)]Man(b1-4)GlcNAc(b1-4)GlcNAc
Summary of the method: as §1

[17] = biological target: Gal(b1-4)GlcNAc(b1-2)[Gal(b1-4)GlcNAc(b1-6)]Man(a1-6)[GlcNAc(b1-4)][Gal(b1-4)GlcNAc(b1-2)Man(a1-3)]Man(b1-4)GlcNAc(b1-4)GlcNAc
Summary of the method: as §1

[18] = biological target: Gal(b1-4)GlcNAc(b1-3)Gal(b1-4)GlcNAc(b1-2)Man(a1-3)[Gal(b1-4)GlcNAc(b1-3)Gal(b1-4)GlcNAc(b1-2)Man(a1-6)]Man(b1-4)GlcNAc(b1-4)[Fuc(a1-6)]GlcNAc
Summary of the method: as §1

[19] = biological target: Gal(b1-4)GlcNAc(b1-3)Gal(b1-4)GlcNAc(b1-3)Gal(b1-4)GlcNAc(b1-2)[Gal(b1-4)GlcNAc(b1-3)Gal(b1-4)GlcNAc(b1-3)Gal(b1-4)GlcNAc(b1-6)]Man(a1-6)[Gal(b1-4)GlcNAc(b1-3)Gal(b1-4)GlcNAc(b1-3)Gal(b1-4)GlcNAc(b1-2)Man(a1-3)]Man(b1-4)GlcNAc(b1-4)[Fuc(a1-6)]GlcNAc
Summary of the method: as §1

[20] = biological target: Gal(b1-4)GlcNAc(b1-3)Gal(b1-4)GlcNAc(b1-3)Gal(b1-4)GlcNAc(b1-3)Gal(b1-4)GlcNAc(b1-2)Man(a1-3)[Gal(b1-4)GlcNAc(b1-3)Gal(b1-4)GlcNAc(b1-3)Gal(b1-4)GlcNAc(b1-3)Gal(b1-4)GlcNAc(b1-2)Man(a1-6)]Man(b1-4)GlcNAc(b1-4)[Fuc(a1-6)]GlcNAc
Summary of the method: as §1

[21] = biological target: Gal3S(b1-3)[Fuc(a1-4)]GlcNAc
Summary of the method: as §1

[22] = biological target: Gal6S(b1-3)GlcNAc6S
Summary of the method: as §1

[23] = biological target: GlcNAc(b1-2)Man(a1-3)[GlcNAc(b1-2)Man(a1-6)]Man(b1-4)GlcNAc(b1-4)GlcNAc
Summary of the method: as §1

[24] = biological target: GlcNAc(b1-2)[GlcNAc(b1-4)]Man(a1-3)[GlcNAc(b1-4)][GlcNAc(b1-2)[GlcNAc(b1-6)]Man(a1-6)]Man(b1-4)GlcNAc(b1-4)GlcNAc
Summary of the method: as §1

[25] = biological target: GlcNAc(b1-3)Gal
Summary of the method: as §1

[26] = biological target: GlcNAc(b1-3)Gal(b1-4)GlcNAc(b1-2)Man(a1-3)[GlcNAc(b1-3)Gal(b1-4)GlcNAc(b1-2)Man(a1-6)]Man(b1-4)GlcNAc(b1-4)GlcNAc
Summary of the method: as §1

[27] = biological target: GlcNAc(b1-3)Gal(b1-4)GlcNAc(b1-2)Man(a1-3)[GlcNAc(b1-3)Gal(b1-4)GlcNAc(b1-2)Man(a1-6)]Man(b1-4)GlcNAc(b1-4)[Fuc(a1-6)]GlcNAc
Summary of the method: as §1

[28] = biological target: GlcNAc(b1-3)Gal(b1-4)GlcNAc(b1-3)Gal(b1-4)GlcNAc(b1-2)Man(a1-3)[GlcNAc(b1-3)Gal(b1-4)GlcNAc(b1-3)Gal(b1-4)GlcNAc(b1-2)Man(a1-6)]Man(b1-4)GlcNAc(b1-4)GlcNAc
Summary of the method: as §1

[29] = biological target: GlcNAc(b1-3)Gal(b1-4)GlcNAc(b1-3)Gal(b1-4)GlcNAc(b1-2)Man(a1-3)[GlcNAc(b1-3)Gal(b1-4)GlcNAc(b1-3)Gal(b1-4)GlcNAc(b1-2)Man(a1-6)]Man(b1-4)GlcNAc(b1-4)[Fuc(a1-6)]GlcNAc
Summary of the method: as §1

[30] = biological target: GlcNAc(b1-3)Gal(b1-4)GlcNAc(b1-3)Gal(b1-4)GlcNAc(b1-3)Gal(b1-4)GlcNAc(b1-2)Man(a1-3)[GlcNAc(b1-3)Gal(b1-4)GlcNAc(b1-3)Gal(b1-4)GlcNAc(b1-3)Gal(b1-4)GlcNAc(b1-2)Man(a1-6)]Man(b1-4)GlcNAc(b1-4)GlcNAc
Summary of the method: as §1

B1: PpFlo2 (Pichia pastoris) (protein)
chain: MGSSHHHHHHSSGLVPRGSHMDDSGNGDNSDTAYGCDITTNAVDGFDATIYQYNANDLRLIRDPTFMSTGYLGRNVLNKISGVTVPGFNIWNPSSRTATVYGVKNVNYYNMVLELKGYFKADVSGDYKLTLSHIDDSSMLFFGKETAFKCCDAGSIPLNEAPTDYSLFTIKPSNQVNSEVISATQYLEAGKYYPVRIVFVNALERARFDFKLTIPSGAVLDDFQNYIYQFGDLDENSCHE
glycan array binding signal (z-score) [1]: -0.272 | glycan array binding signal (z-score) [2]: -0.293 | glycan array binding signal (z-score) [3]: -0.288 | glycan array binding signal (z-score) [4]: -0.209 | glycan array binding signal (z-score) [5]: -0.288 | glycan array binding signal (z-score) [6]: -0.297 | glycan array binding signal (z-score) [7]: -0.287 | glycan array binding signal (z-score) [8]: -0.292 | glycan array binding signal (z-score) [9]: -0.313 | glycan array binding signal (z-score) [10]: -0.271 | glycan array binding signal (z-score) [11]: -0.23 | glycan array binding signal (z-score) [12]: -0.272 | glycan array binding signal (z-score) [13]: -0.174 | glycan array binding signal (z-score) [14]: -0.273 | glycan array binding signal (z-score) [15]: -0.344 | glycan array binding signal (z-score) [16]: -0.273 | glycan array binding signal (z-score) [17]: -0.297 | glycan array binding signal (z-score) [18]: -0.25 | glycan array binding signal (z-score) [19]: -0.261 | glycan array binding signal (z-score) [20]: -0.243 | glycan array binding signal (z-score) [21]: -0.286 | glycan array binding signal (z-score) [22]: -0.286 | glycan array binding signal (z-score) [23]: 3.88 | glycan array binding signal (z-score) [24]: 0.675 | glycan array binding signal (z-score) [25]: 1.09 | glycan array binding signal (z-score) [26]: 4.64 | glycan array binding signal (z-score) [27]: 4.49 | glycan array binding signal (z-score) [28]: 3.9 | glycan array binding signal (z-score) [29]: 6.15 | glycan array binding signal (z-score) [30]: 4.24
